From the OligoGym collection

Molecular target: EIF1
Experiment: pooled miR-30 sensor sort-seq; sequence = guide strand
Conditions: shRNA
Note: reference of the scale not given here.

Row | Sequence | sensor-assay potency score (higher = more potent)
1 | AAACTTTTTCTTAAACGCCTTC | -0.311
2 | TTACTTGCATCAGCAAAGGGGT | -1.07
3 | TCTTTTTATCGTAATCATCAGC | -0.92
4 | TTGCAGGCAAACTTTTTCTTAA | -0.992
5 | TTTATCGTAATCATCAGCGATC | -0.622
6 | AATTACTTCTCCATATTCCGGA | 0.541
7 | TGTAGCTGAATTACTTCTCCAT | 0.149

Molecular target: EIF2B2
Experiment: as above
Conditions: shRNA

Row | Sequence | sensor-assay potency score (higher = more potent)
8 | TATGTTTAACACACTACTGAAC | -1.15
9 | TTGACTCTTGACATAACGGCAA | -0.00739
10 | TAACACACTACTGAACCAGAAA | -0.956
11 | TAATCTTGAGCACTCTCCGCAC | -0.531
12 | ATCCTCTCTGACAACTCCGAGC | -1.34
13 | TTATGTTTAACACACTACTGAA | -0.666
14 | TTTAACACACTACTGAACCAGA | -0.372
15 | ATAATCTTGAGCACTCTCCGCA | 0.402
16 | TAGAGTTCACTCATCAGGCGGT | 0.258
17 | TCTCTGACAACTCCGAGCCCTT | -1.5
18 | TATGAAATGAGTCTTCTTCATT | -1.13
19 | TGACTCTTGACATAACGGCAAA | -1.53

Molecular target: EIF3K
Experiment: as above
Conditions: shRNA

Row | Sequence | sensor-assay potency score (higher = more potent)
20 | TTGATGTGCCTGGTCGATCATG | -1.46
21 | TACCCTTGAGCAACTTGCCCAC | -0.487
22 | TTGGCTACAGATGAAGATCTGC | 0.0721
23 | TATTTGCTCATCCACACCTTTA | -1.23
24 | TACAGATGAAGATCTGCCCCGA | 0.0464
25 | TTCTTGATGTGCCTGGTCGATC | -1.05
26 | ATCTTCTCCACAATGTTCTTGG | -0.584
27 | TAAACTTTCGGACAGAGTCTTC | -0.691
28 | TTGCACAGGGTGAAGTCTGTGT | -0.115
29 | TATACCTTCCAAGAGGTCCATG | -1.12
30 | TGATGCTGGACACACTGTCAAA | -1.61
31 | TTCTCCACAATGTTCTTGGGTT | -0.486

Molecular target: EIF3M
Experiment: as above
Conditions: shRNA

Row | Sequence | sensor-assay potency score (higher = more potent)
32 | TTGTCCTCTGTGTAACTTCCGA | -0.798
33 | ATCTTCTTCACTGATGTCGATG | -1.42
34 | AACATCTTTATCATCCTCCTTC | 0.329
35 | TGAAGCAGCATCACTCTTCTTA | 0.0165
36 | TTTTCTAACTTGATCCAGCTCA | -0.0518
37 | AACATCATCAGCTCCAATCTGA | 0.0943
38 | TACAGGAGTATTCTTATCCATC | -1.23
39 | TTGCTTAACAACTGCAGTCTCA | -0.8
40 | TTAACAACTGCAGTCTCAGAGA | -0.725
